Screening results from PubChem BioAssay.
Most compounds without a hit are left out; they make up all but 3.1% or so of the library.
PLK1 PBD block – blocks phosphopeptide binding to human PLK1 polo-box domain | 360,000 tested, 2.8% active | Plk1 PBD binding of FITC phosphopeptide, fluorescence polarization | P53350 | Potency, µM, without a hit: max response, negative = inhibition, actives largely listed as inhibitors; note: potency is the fitted concentration of half-maximal effect; series mostly up to about 57 µM; % is set by controls: 0 for no effect and ±100 for the full control effect; nearly all actives have a fitted effect of over 65% in size
TSHR antagonist – antagonists of human thyroid stimulating hormone receptor. 330,000 tested, 0.2% active. activity change, negative = inhibition, % at 11.5 µM. TSHR-expressing cells, TSH-stimulated cAMP HTRF, 2 h; stronger effect = lower value. P16473;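 active = activity change below a set negative limit, meaning inhibition stronger than a set level, cut at about -70% in these data; inconclusive = activity change between two set negative limits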; note: % is set by controls: 0 for no effect and ±100 for the full control effect
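TSHR-expressing cells were treated with compounds, then stimulated with TSH at EC80 (4nM final) for 2 hours at 37 deg C. Cellular cAMP was measured by HTRF competition between lysate cAMP and cAMP-d2 for a cryptate-labelled anti-cAMP antibody.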
VDR inh – inhibitors of human vitamin D receptor; AID 504847; P11473; VDR-SRC2-3 peptide fluorescence polarization, 2 h; 400,000 tested, 0.93% active; Potency, µM, inactives show max response, negative = inhibition, actives largely listed as inhibitors; note: potency is the fitted concentration of half-maximal effect; % is set by controls: 0 for no effect and ±100 for the full control effect
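Compounds are added to VDR with labelled SRC2-3 coactivator peptide and held 2 h at room temperature. Inhibition of the VDR–peptide interaction is then read as a change in fluorescence polarization.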
Vif-A3F inh – inhibitors of Vif-A3F interaction; HeLa A3F-eYFP + Vif (tagged APOBEC3F with the HIV-1 protein that degrades it), YFP fluorescence increase; Potency, µM (series often up to 46.1 µM), for the others: at the highest dose activity, negative = active; 390,000 tested, 0.2% active; note: potency is the fitted concentration of half-maximal effect; % of control where 0% means no effect; nearly all actives have a fitted effect of over 65% in size
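HeLa cells stably expressing Vif plus C-terminally eYFP-tagged A3F were seeded, incubated overnight at 37 deg C, dosed with compound, incubated overnight again at 37 deg C. Yellow fluorescence (Ex 488/Em 500-530) reported blocked Vif-mediated A3F-eYFP degradation.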
Vif-A3G inh – inhibitors of Vif-APOBEC3G interaction; HeLa A3G-eYFP + Vif (tagged APOBEC3G with the HIV-1 protein that degrades it), YFP fluorescence, overnight; Potency, µM (titrated, usually from 46.1 µM), for inactives: top-dose activity, negative = active, usual class: inhibitors; AID 602310; 410,000 tested, 0.076% active; Q9HC16; note: potency is the fitted concentration of half-maximal effect; % is set by controls: 0 for no effect and ±100 for the full control effect; nearly all actives have a fitted effect of over 60% in size
Target sequence (Q9HC16 whole entry, looked up): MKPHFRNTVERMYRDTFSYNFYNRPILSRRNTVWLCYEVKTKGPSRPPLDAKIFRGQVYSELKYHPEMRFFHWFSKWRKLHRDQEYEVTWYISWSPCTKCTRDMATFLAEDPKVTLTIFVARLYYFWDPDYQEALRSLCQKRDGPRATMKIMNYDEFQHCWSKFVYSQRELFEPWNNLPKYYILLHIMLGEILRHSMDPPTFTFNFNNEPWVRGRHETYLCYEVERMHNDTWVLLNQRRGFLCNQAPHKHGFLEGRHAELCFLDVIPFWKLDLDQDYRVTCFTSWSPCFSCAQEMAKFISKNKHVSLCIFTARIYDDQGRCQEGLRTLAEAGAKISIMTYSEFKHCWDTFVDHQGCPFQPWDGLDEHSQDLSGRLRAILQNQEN
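Read-out is eYFP fluorescence (Ex 488/Em 500-530) from Vif-expressing HeLa A3G-eYFP cells; more signal means A3G escaped Vif-mediated degradation. Cells plated overnight, compound pinned in, incubated overnight at 37 deg C.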
The depositor's hits bear a star; ? = inconclusive; . = not tested or not shown; ! = a repeat was not active. Unless noted, calls come from the whole dose curve; as a rule, active = well fitted curve in the direction sought with a large enough effect; inconclusive = small, poorly fitted or top-dose-only effect, or another doubt; inactive = no such curve, though single readings can be large; an effect the other way counts as inactive or inconclusive.

SMILES	PLK1 PBD block	TSHR antagonist	VDR inh	Vif-A3F inh	Vif-A3G inh
Cn1sccc1=O	15µM*	3	16µM*	-10%	-1%
CCCCC/C=C\C/C=C\C/C=C\C/C=C\CCCC(=O)C(F)(F)F	.	.	28µM*	.	.
COc1cccc(N2CCN(C(=O)C3CCN(S(=O)(=O)c4cccc5nonc45)CC3)CC2)c1	.	.	16%	0%	1%
Cc1ccc(C)c(S(=O)(=O)N2CCN(C(=O)/C=C/c3ccco3)CC2)c1	?	15	89µM*	1%	-11%
CCOC(=O)c1c(NC(=O)COc2cccc(C(F)(F)F)c2)sc2c1CCCCC2	.	.	?	3%	-1%
CN(C)/[N+]([O-])=N/Oc1ccc([N+](=O)[O-])cc1C(F)(F)F	.	.	.	.	-7%
COc1cc(C(=O)Nc2ccccc2OCc2cc(=O)n3cc(C)sc3n2)cc(OC)c1OC	.	.	-22%	-3%	-9%
CCOC(=O)N1CCN([N+]([O-])=NOc2cc(O/N=[N+](\[O-])N(CC)CC)c([N+](=O)[O-])cc2[N+](=O)[O-])CC1	.	.	-15%	.	3%
CC(=O)Nc1sc(N/N=C\c2cccc(Cl)c2)nc1-c1cccs1	?	0	7.1µM*	-1%	?
CCC(=O)Nc1cccc(-c2nnc(SCC(=O)c3ccccc3)n2C)c1	27µM*	-6	-12%	1%	-3%
O=[N+]([O-])c1cc(S(=O)(=O)N2CCCCCC2)ccc1F	15µM*	-12	-18%	-1%	?
Cc1ccc(S(=O)(=O)NCC(=O)N2CCCCC2)cc1	1%	-12	-2%	5%	-4%
O=c1oc2ccccc2cc1-c1nc(-c2cccs2)no1	.	.	6%	-8%	-4%
O=[N+]([O-])c1ccccc1/C=C/c1ccc2ccccc2n1	27µM*	4	0%	-1%	-14%
COc1ccc(N/C=C/C(=O)c2sc(-c3ccccc3)nc2C)cc1	-6%	26	-12%	-11%	11µM*
Cc1ccc(CNC(=O)c2cn(C3CCCCC3)c(=O)c3c2c2ccccc2n3C)o1	?	-17	79µM*	0%	-7%
O=C(O)c1cccc(Nc2nc3ccccc3nc2NS(=O)(=O)c2ccccc2)c1	?	-8	?	7%	0%
C=C1Nc2ccccc2C(=O)N1c1ccc(C(=O)N2CCN(C(=O)c3ccco3)CC2)cc1	.	.	5%	.	3%
N/C(=N\OC(=O)/C=C/c1ccccc1)c1ccccn1	0%	-11	2%	1%	-4%
c1ccc(Nc2nc(N3CCCC3)nc(N3CCCC3)n2)cc1	-2%	13	6%	3%	4%
Cc1ccc(OCC(=O)Nc2c(Cl)ccc3nsnc23)cc1C	.	.	2%	4%	3%
C[C@@H](C(=O)N[C@@H](Cc1c[nH]c2ccccc12)C(=O)O)n1nnc2ccccc2c1=O	30µM*	-2	-29%	4%	2%
c1ccc(CNc2nc3ccccc3[nH]2)cc1	2%	-1	7%	-6%	-9%
Cc1ccc(CC(=S)N2CCOCC2)cc1	19µM*	2	-30%	-12%	-8%
O=C(NC(=S)N1CCOCC1)C12CCC3CC(CC(C3)C1)C2	30µM*	19	-4%	-10%	5%
SMILES	PLK1 PBD block	TSHR antagonist	VDR inh	Vif-A3F inh	Vif-A3G inh
Cc1ccc(-c2csc3ncnc(Nc4ccc(N5CCOCC5)cc4)c23)cc1	27µM*	13	-7%	5%	1%
COc1cccc(-c2nc(SCc3cccc(Br)c3)n3[nH]c(=O)cc3n2)c1	.	.	-8%	-1%	-4%
Cc1cc2c(cc1Cl)N(C(=O)Nc1ccnc3ccccc13)CC2	.	-23	?	.	.
CC(=O)N/N=C/c1cc(C(C)(C)C)cc(/C=N/NC(C)=O)c1O	21µM*	6	10%	22µM*	13µM*
CC(C)c1cc(C(=O)N/N=C/c2ccco2)n[nH]1	7.5µM*	8	-16%	-1%	0%
COc1cc2c3nnc(-c4ccc(F)cc4)c-3cn(Cc3cccc(F)c3)c2cc1OC	?	-1	66%	6.3µM*	7.9µM*
Cc1ccc(C)c(S(=O)(=O)Nc2cc(SCC(=O)O)c(O)c3ccccc23)c1	1.5µM*	2	22µM*	-1%	?
COc1cc(NC(=O)c2ccc(Br)cc2)c(OC)cc1NC(=O)c1ccccc1	-10%	1	-6%	-11%	-3%
COc1ccc2c(c1)O[C@H](c1ccc3c(c1)OCO3)[C@@H](OC(=O)Nc1ccc(OC(F)F)cc1)C2=O	.	.	-2%	.	.
CC(=O)Oc1ccc2cc(-c3nc4c(s3)CCc3ccccc3-4)c(=O)oc2c1	.	.	8%	.	9%
COc1ccc2c(C)cc(=S)[nH]c2c1	11µM*	4	-4%	13%	0%
CCSc1ccccc1C(=O)n1nnc2ccccc21	5.6µM*	.	50µM*	-14%	-19%
CCCCC[C@H](O)/C=C\[C@H]1[C@H](C/C=C\CCCC(=O)O)[C@@H](O)C[C@H]1O (tested in a mixture with another compound)	.	.	2%	.	.
Cc1ccc(Oc2ccccc2/C=N/O)cc1	3.4µM*	2	-17%	-2%	-6%
Cc1cc(C)c2nc(-c3ccccn3)cc(C(=O)NCc3ccc(S(N)(=O)=O)cc3)c2c1	-2%	2	1%	-6%	-3%
COc1cccc(Cn2c(=O)c(-c3ccc(Cl)cc3)nc3cnc(OC)nc32)c1	.	.	0%	.	.
O=C(NCc1ccccc1)c1ccc2c(=O)n(CCCN3CCCC3=O)c(=S)[nH]c2c1	-5%	-3	1%	8%	0%
Cc1cc[n+]2c3c(cccc13)CCC2	13µM*	-12	50µM*	-6%	1%
COc1ccc(NC(=S)NCCCN2CCCC2)cc1Cl	19µM*	-3	-20%	-4%	-3%
N#Cc1c(N)n[nH]c1-c1cc2c([nH]1)CCCC2	6%	-5	-6%	0%	0%
CCCN(CC(=O)Nc1ccccc1OC)C(=O)Cc1ccc2c(c1)CCC2	21µM*	-14	?	-1%	-9%
COC(=O)CN1C(C(=O)c2ccccc2)=C(OC(=O)c2ccccc2)c2ccccc2S1(=O)=O	.	.	6%	.	.
Cc1ccc(C)c(N2CCN(S(=O)(=O)c3ccc(C(=O)N(C)C)s3)CC2)c1	.	.	14%	6%	8%
Cc1c(N=Nc2ccc(O)cc2)c(=O)n(-c2ccccc2)n1C	-6%	13	-2%	12%	1%
CCN(CC)CC(=O)c1c(C)n(C)c2ccc(OC)cc12	.	.	.	.	2%
CC(=O)Nc1ccc(SCC(=O)NCC2(N3CCCCC3)CCCCC2)cc1	12µM*	8	?	3%	0%
